The source made the active and inactive calls. The calls were made as follows: active = hit-call score of the fitted dose curve at least 0.9, where 1 is the maximum; inactive = score below 0.9.
How the values were obtained:
Conditions in all cases: mRNA level, 48 h; actives raise or lower the signal
[1] = read-out: Cytochrome P450 3A4 (Homo sapiens) (UniProt P08684); assay: LTEA_HepaRG_CYP3A4: Life Technologies and Expression Analysis (LTEA) Assay for CYP3A4 using HepaRG (AID 2283487)
Procedure, shortened: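 In a human hepatic line (HepaRG), duplicate wells were treated 48 h with up to 100 uM chemical in half-log dilutions. Endpoint: CYP3A4 mRNA induction or loss relative to 0.5% DMSO vehicle, by qRT-PCR.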

[2] = read-out: DNA damage-inducible transcript 3 (DDIT3), DDIT3 (gene 1649); assay: LTEA_HepaRG_DDIT3: Life Technologies and Expression Analysis (LTEA) Assay for DNA damage-inducible transcript 3 (DDIT3) using HepaRG (AID 2283488)
Procedure, shortened: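 qRT-PCR readout (Fluidigm TaqMan), housekeeping-normalized to ACTB, GAPDH, POLR2A. HepaRG cells, 48 h exposure, 8-point half-log series from 100 uM in 0.5% DMSO, duplicates. Gain or loss of signal fitted against DMSO baseline.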

[3] = read-out: Pro-epidermal growth factor (Homo sapiens) (UniProt P01133); assay: LTEA_HepaRG_EGF: Life Technologies and Expression Analysis (LTEA) Assay for Epidermal growth factor (EGF) using HepaRG (AID 2283489)
Procedure, shortened: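 EGF expression changes in human HepaRG cells are scored by bidirectional fitting relative to 0.5% DMSO controls. Chemicals are tested at eight half-log concentrations up to 100 uM for 48 h in serum-free induction medium.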

[4] = read-out: Early growth response protein 1 (EGR1) transcription factor, EGR1 (gene 1958); assay: LTEA_HepaRG_EGR1: Life Technologies and Expression Analysis (LTEA) Assay for Early growth response protein 1 (EGR1) transcription factor using HepaRG (AID 2283490)
Procedure, shortened: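 EGR1 expression change in human HepaRG after 48 h chemical exposure, assessed by housekeeping-normalized qRT-PCR; concentration-response up to 100 uM, fitted in both directions against DMSO controls.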

[5] = read-out: Ezrin (EZR), EZR (gene 7430); assay: LTEA_HepaRG_EZR: Life Technologies and Expression Analysis (LTEA) Assay for Ezrin (EZR) using HepaRG (AID 2283491)
Procedure, shortened: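 Gain or loss of EZR mRNA is scored relative to 0.5% DMSO in human HepaRG cultures treated 48 h with test chemicals in duplicate, eight half-log concentrations from 100 uM.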

[6] = read-out: Cytochrome P450 3A7 (Homo sapiens) (UniProt P24462); assay: LTEA_HepaRG_CYP3A7: Life Technologies and Expression Analysis (LTEA) Assay for CYP3A7 using HepaRG (AID 2283492)
Procedure, shortened: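 Cells were thawed, plated, cultured 48 h, then treated for a further 48 h with chemicals (eight-point half-log series from 100 uM, 0.5% DMSO). RNA was isolated and CYP3A7 expression quantified by qRT-PCR normalised to ACTB, GAPDH and POLR2A.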

[7] = read-out: CYP3A5 (gene 1577); assay: LTEA_HepaRG_CYP3A5: Life Technologies and Expression Analysis (LTEA) Assay for CYP3A5 using HepaRG (AID 2283493)
Procedure, shortened: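 qRT-PCR read-out: CYP3A5 transcript in HepaRG lysates, housekeeping-normalized (ACTB/GAPDH/POLR2A), fitted bidirectionally against 0.5% DMSO baseline. Exposure 48 h, eight half-log concentrations up to 100 uM, duplicates.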

[8] = read-out: Fatty Acid-Binding Protein 1 (FABP1), FABP1 (gene 2168); assay: LTEA_HepaRG_FABP1: Life Technologies and Expression Analysis (LTEA) Assay for Fatty Acid-Binding Protein 1 (FABP1) using HepaRG (AID 2283494)
Procedure, shortened: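 Values reflect bidirectional concentration-response fitting of FABP1 mRNA change against 0.5% DMSO controls. Human HepaRG cultures received eight half-log doses (top 100 uM) for 48 h; expression quantified by TaqMan qRT-PCR with housekeeping-gene normalization.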

[9] = read-out: Cytochrome P450 4A22 (Homo sapiens) (UniProt Q5TCH4); assay: LTEA_HepaRG_CYP4A22: Life Technologies and Expression Analysis (LTEA) Assay for Cytochrome P450 4A22 (CYP4A22) using HepaRG (AID 2283495)
Procedure, shortened: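 Cryopreserved HepaRG cells, plated and cultured 48 h, then switched to serum-free induction medium and treated 48 h (duplicates, up to 100 uM, half-log steps, 0.5% DMSO). Expression change of CYP4A22 was fitted bidirectionally against vehicle.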

[10] = read-out: Cytochrome P450 7A1 (Homo sapiens) (UniProt P22680); assay: LTEA_HepaRG_CYP7A1: Life Technologies and Expression Analysis (LTEA) Assay for Cytochrome P450 7A1 (CYP7A1) using HepaRG (AID 2283496)
Procedure, shortened: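 Using 0.5% DMSO as vehicle and baseline, chemicals were tested in duplicate over an 8-point range from 100 uM on HepaRG cells for 48 h; qRT-PCR signals were normalised to ACTB, GAPDH and POLR2A.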

[11] = read-out: Glutathione S-Transferase (GSTA2), GSTA2 (gene 2939); assay: LTEA_HepaRG_GSTA2: Life Technologies and Expression Analysis (LTEA) Assay for Glutathione S-Transferase (GSTA2) using HepaRG (AID 2283497)
Procedure, shortened: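 Oxidative-stress marker GSTA2 is quantified by TaqMan qRT-PCR in HepaRG cultures treated 48 h across an eight-point range to 100 uM. Expression is normalized to endogenous controls and compared with 0.5% DMSO vehicle.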

[12] = read-out: Glutamate-cysteine ligase catalytic (GCLC), GCLC (gene 2729); assay: LTEA_HepaRG_GCLC: Life Technologies and Expression Analysis (LTEA) Assay for Glutamate-cysteine ligase catalytic (GCLC) using HepaRG (AID 2283498)
Procedure, shortened: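 Oxidative-stress marker GCLC is measured as mRNA change in human HepaRG liver cells after 48 h chemical treatment in 0.5% DMSO, eight concentrations from 100 uM. Activity is fitted bidirectionally against vehicle.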

[13] = read-out: growth arrest and DNA damage 45 (GADD45G), GADD45G (gene 10912); assay: LTEA_HepaRG_GADD45G: Life Technologies and Expression Analysis (LTEA) Assay for growth arrest and DNA damage 45 (GADD45G) using HepaRG (AID 2283499)
Procedure, shortened: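 Human hepatic HepaRG line treated 48 h with chemicals (eight concentrations, half-log steps from 100 uM); transcript induction or repression of GADD45G scored by qRT-PCR versus DMSO vehicle.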

[14] = read-out: Glutamate-cysteine ligase regulatory (GCLM), GCLM (gene 2730); assay: LTEA_HepaRG_GCLM: Life Technologies and Expression Analysis (LTEA) Assay for Glutamate-cysteine ligase regulatory (GCLM) using HepaRG (AID 2283500)
Procedure, shortened: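 HepaRG, 48 h dosing, 100 uM top, half-log x8, 0.5% DMSO vehicle. Readout: GCLM mRNA by TaqMan qRT-PCR, housekeeping-normalized (ACTB/GAPDH/POLR2A). Curves fit bidirectionally vs DMSO baseline.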

[15] = read-out: Glutathione S-transferase M3 (GSTM3), GSTM3 (gene 2947); assay: LTEA_HepaRG_GSTM3: Life Technologies and Expression Analysis (LTEA) Assay for Glutathione S-transferase M3 (GSTM3) using HepaRG (AID 2283501)
Procedure, shortened: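 Changes in GSTM3 expression, an oxidative-stress marker, were scored by bidirectional curve fitting against 0.5% DMSO vehicle. Human HepaRG cultures received chemicals for 48 h in duplicate, highest concentration 100 uM with half-log dilutions.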

[16] = read-out: Heat shock 70 kDa protein 1 (HSPA1A), gene 3303; assay: LTEA_HepaRG_HSPA1A: Life Technologies and Expression Analysis (LTEA) Assay for Heat shock 70 kDa protein 1 (HSPA1A) using HepaRG (AID 2283502)
Procedure, shortened: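 HepaRG, 48 h exposure, 8-pt half-log CRC from 100 uM in 0.5% DMSO, duplicates. Readout: TaqMan qRT-PCR of HSPA1A mRNA, housekeeping-normalized (ACTB/GAPDH/POLR2A). Bidirectional fit vs 0.5% DMSO baseline.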

[17] = read-out: Hypoxia-inducible factor 1-alpha (Homo sapiens) (UniProt Q16665); assay: LTEA_HepaRG_HIF1A: Life Technologies and Expression Analysis (LTEA) Assay for Hypoxia-inducible factor 1 (HIF1A) Trancription factor using HepaRG (AID 2283503)
Procedure, shortened: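 Gain- or loss-of-signal HIF1A mRNA changes are fitted against a DMSO baseline. HepaRG cultures receive eight concentrations, highest 100 uM, for 48 h in serum-free induction medium with 0.5% DMSO.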

[18] = read-out: 3-Hydroxy-3-Methylglutaryl-CoA Synthase 2 (HMGCS2), HMGCS2 (gene 3158); assay: LTEA_HepaRG_HMGCS2: Life Technologies and Expression Analysis (LTEA) Assay for 3-Hydroxy-3-Methylglutaryl-CoA Synthase 2 (HMGCS2) using HepaRG (AID 2283504)
Procedure, shortened: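 Expression of HMGCS2 in human HepaRG liver cells is measured by qRT-PCR 48 h after dosing (highest 100 uM, half-log series, 0.5% DMSO). Values come from bidirectional concentration-response fitting with DMSO as baseline.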

[19] = read-out: HGF (gene 3082); assay: LTEA_HepaRG_HGF: Life Technologies and Expression Analysis (LTEA) Assay for Hepatocyte Growth Facto (HGF) using HepaRG (AID 2283505)
Procedure, shortened: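 Gain or loss of HGF mRNA in human HepaRG liver cells after 48 h chemical exposure; eight concentrations up to 100 uM with 0.5% DMSO vehicle, quantified by TaqMan qRT-PCR.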

[20] = read-out: Insulin Like Growth Factor 1 (IGF1), IGF1 (gene 3479); assay: LTEA_HepaRG_IGF1: Life Technologies and Expression Analysis (LTEA) Assay for Insulin Like Growth Factor 1 (IGF1) using HepaRG (AID 2283506)
Procedure, shortened: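 qRT-PCR readout of IGF1 mRNA, normalized to three housekeeping genes, after 48 h chemical exposure of HepaRG cells. Concentrations: 8-point half-log series, top 100 uM, 0.5% DMSO vehicle. Gain or loss fitted against DMSO baseline.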

Measured: AC50

Chain of Hypoxia-inducible factor 1-alpha (Homo sapiens) (Q16665 whole entry, looked up): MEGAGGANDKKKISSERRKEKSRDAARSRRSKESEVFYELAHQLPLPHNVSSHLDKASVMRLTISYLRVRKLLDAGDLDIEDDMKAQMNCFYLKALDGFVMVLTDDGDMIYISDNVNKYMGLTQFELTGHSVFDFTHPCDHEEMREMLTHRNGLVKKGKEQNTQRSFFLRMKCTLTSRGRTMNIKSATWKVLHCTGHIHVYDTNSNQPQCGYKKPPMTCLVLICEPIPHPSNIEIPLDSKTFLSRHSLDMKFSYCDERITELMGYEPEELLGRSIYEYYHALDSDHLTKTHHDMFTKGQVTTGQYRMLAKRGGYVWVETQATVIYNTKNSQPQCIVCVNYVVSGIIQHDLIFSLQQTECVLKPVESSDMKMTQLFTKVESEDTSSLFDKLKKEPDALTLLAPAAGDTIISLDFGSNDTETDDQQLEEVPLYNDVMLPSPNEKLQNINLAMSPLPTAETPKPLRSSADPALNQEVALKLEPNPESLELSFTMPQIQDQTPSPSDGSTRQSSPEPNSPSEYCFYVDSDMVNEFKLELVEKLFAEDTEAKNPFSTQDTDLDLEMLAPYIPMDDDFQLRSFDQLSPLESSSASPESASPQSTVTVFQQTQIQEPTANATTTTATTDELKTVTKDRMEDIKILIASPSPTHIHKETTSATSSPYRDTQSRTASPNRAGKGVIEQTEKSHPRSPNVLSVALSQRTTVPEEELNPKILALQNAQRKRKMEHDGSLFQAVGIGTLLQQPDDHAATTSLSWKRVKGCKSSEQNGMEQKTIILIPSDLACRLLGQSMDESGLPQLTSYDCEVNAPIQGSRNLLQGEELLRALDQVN
Chain of Cytochrome P450 3A4 (Homo sapiens) (P08684 whole entry, looked up): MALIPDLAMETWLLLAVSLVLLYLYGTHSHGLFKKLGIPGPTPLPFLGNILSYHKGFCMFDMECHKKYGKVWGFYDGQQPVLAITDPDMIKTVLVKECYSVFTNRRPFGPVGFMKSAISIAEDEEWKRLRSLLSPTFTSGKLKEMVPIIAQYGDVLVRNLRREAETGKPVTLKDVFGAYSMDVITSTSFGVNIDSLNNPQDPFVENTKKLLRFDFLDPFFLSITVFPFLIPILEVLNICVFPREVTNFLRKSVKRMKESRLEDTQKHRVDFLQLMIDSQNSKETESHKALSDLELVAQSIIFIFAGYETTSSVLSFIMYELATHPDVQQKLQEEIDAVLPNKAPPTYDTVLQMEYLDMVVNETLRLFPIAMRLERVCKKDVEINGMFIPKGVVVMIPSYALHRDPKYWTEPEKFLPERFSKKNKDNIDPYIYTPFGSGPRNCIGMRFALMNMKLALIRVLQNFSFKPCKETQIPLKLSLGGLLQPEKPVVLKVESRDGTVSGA
Chain of Cytochrome P450 3A7 (Homo sapiens) (P24462 whole entry, looked up): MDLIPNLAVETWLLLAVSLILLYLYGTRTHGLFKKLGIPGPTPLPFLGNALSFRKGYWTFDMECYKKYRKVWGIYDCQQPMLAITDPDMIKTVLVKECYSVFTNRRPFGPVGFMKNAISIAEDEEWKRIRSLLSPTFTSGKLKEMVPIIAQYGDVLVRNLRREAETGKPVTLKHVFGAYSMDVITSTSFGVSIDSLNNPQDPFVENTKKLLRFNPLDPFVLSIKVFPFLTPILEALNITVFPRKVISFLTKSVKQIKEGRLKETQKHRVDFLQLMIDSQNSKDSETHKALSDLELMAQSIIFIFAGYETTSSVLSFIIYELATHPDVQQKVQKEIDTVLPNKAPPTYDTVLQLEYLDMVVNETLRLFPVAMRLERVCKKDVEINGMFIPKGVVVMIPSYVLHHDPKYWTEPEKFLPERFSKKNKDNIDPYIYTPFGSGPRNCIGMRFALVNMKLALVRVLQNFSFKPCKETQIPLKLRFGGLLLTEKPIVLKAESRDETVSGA

CN(C)C(=O)Nc1cccc(C(F)(F)F)c1
active: [1] 10.4 µM | [6] 7.66 µM
inactive: [2] | [3] | [4] | [5] | [7] | [8] | [9] | [10] | [11] | [12] | [13] | [14] | [15] | [16] | [17] | [18] | [19] | [20]

CCC(CC)Nc1c([N+](=O)[O-])cc(C)c(C)c1[N+](=O)[O-]
active: [1] 25.4 µM | [3] 50 µM | [6] 16.7 µM | [8] 50 µM | [20] 61.1 µM
inactive: [2] | [4] | [5] | [7] | [9] | [10] | [11] | [12] | [13] | [14] | [15] | [16] | [17] | [18] | [19]

COc1cc(OC)nc(Sc2cccc(Cl)c2C(=O)O)n1
active: [1] 50 µM
inactive: [2] | [3] | [4] | [5] | [6] | [7] | [8] | [9] | [10] | [11] | [12] | [13] | [14] | [16] | [17] | [18] | [19] | [20]

CC(Oc1cccc(Cl)c1)C(=O)O (stereo not given)
active: [1] 10 µM | [6] 14.2 µM
inactive: [2] | [3] | [4] | [5] | [7] | [8] | [9] | [10] | [11] | [12] | [13] | [14] | [15] | [17] | [18] | [19]

CCCCOC(=O)[C@@H](C)Oc1ccc(Oc2ccc(C#N)cc2F)cc1
active: [9] 18.7 µM | [18] 25.8 µM
inactive: [1] | [2] | [3] | [4] | [5] | [7] | [8] | [10] | [11] | [12] | [13] | [14] | [15] | [16] | [17] | [19] | [20]

O=[N+]([O-])c1cc(C(F)(F)F)c(Cl)c([N+](=O)[O-])c1Nc1ncc(C(F)(F)F)cc1Cl
inactive: [2] | [3] | [5] | [13] | [14] | [15] | [16] | [19]
active: [1] 30.2 µM | [4] 90.7 µM | [7] 66.7 µM | [8] 16.4 µM | [9] 23.1 µM | [10] 23 µM | [11] 24.9 µM | [12] 69.3 µM | [17] 31.9 µM | [18] 36.5 µM | [20] 79.4 µM

Source: PubChem BioAssay (EPA / NIEHS)
